Experimental data published in PubChem BioAssay (NCATS).
Results filed as inconclusive are left out. Unmarked numbers belong to inactive results. Calls come from the whole dose curve; as a rule, active = well fitted inhibition curve with a large enough effect; inconclusive = small, poorly fitted or top-dose-only effect; inactive = no such curve, though single readings can be large or run the other way.

Assay: Primary qHTS for inhibitors of La Crosse Virus (LACV) - induced cell death in SH-SY5Y cells (AID 1508616);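 note: top concentration of the series differs between compounds; 0% = infected DMSO wells and 100% = uninfected DMSO wells; higher means more rescue of cells from virus-induced death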
Conditions: SH-SY5Y LACV cytopathicity rescue, ATP luminescence, 6 d; series mostly up to 4.29 µM; activity change: at the top concentration
Description: Assay Provider: Karin Peterson Ph.D.
National Institute of Allergy and Infection Diseases, National Institute of Health
La Crosse Virus (LACV) is a California serogroup mosquito-borne arbovirus, family Peribunyaviridae, which is an endemic pathogen in North America and can induce a rare, life-threatening neurological disease in children. LACV was first isolated in the early 1960s, from a summer "rural encephalitis" case in La Crosse, Wisconsin, USA. Since then, LACV encephalitis cases have been found in more than twenty states, with most cases in the Mississippi and Ohio River basins. The life cycle of LACV is maintained between the vector, the eastern tree-hole mosquito Aedes triseriatus, and vertebrate hosts including eastern gray squirrels (Sciurus carolinensis) and chipmunks (Tamiasstriatus grinseus). […] Most LACV infections in humans are asymptomatic or induce mild clinical symptoms of fever, headache, lethargy and vomiting. However, in some cases LACV can cause severe neuroinvasive disease, including encephalitis, meningitis, and meningoencephalitis, requiring hospitalization. To date, there is neither a licensed vaccine nor a Food and Drug Administration (FDA) approved antiviral therapy available to prevent or treat LACV encephalitis. The primary treatment for viral encephalitis is palliative care due to the lack of therapeutics. In the current study, we conducted a screen of 4,096 FDA approved and bioactive small molecules against LACV, by screening for rescue of LACV-induced cell death in SH-SY5Y cells.
LACV-induced cytopathicity assay
SEQUENCE No. (1,2, 3, etc.); […] (e.g., Cells, Incubation, Reagent, etc.); VALUE and DESCRIPTION.
1. Reagent; 2 uL; Cell solution.
3. Compounds; 23nL; Compound library
4. Reagent; 12 uL; LACV virus
6. Reagent; 24 uL; ATPLite (PerkinElmer)
7. Time; 5 min; Room temperature
8. Detection; Luminescence; View
NOTES (numbers refer to sequence above)
1. Seed 6000 SH-SY5Y cells (ATCC CRL-2266) in 2 microL/well media (DMEM/F12 10% FBS, 1x L-Glutamine, 1x Pyruvate, 1x NEAA, 1x Pen/Strep) in 384-well assay plates (tissue culture treated, white, solid bottom).
2. Incubate at 37 degrees C with 5% CO2 for 24 hr.
3. Dispense 23 nL/well compounds in DMSO via pin transfer.
4. Dispense 12 microL/well of LACV (LACV/human/1978) in media at 0.01 MOI.
5. Incubate at for 6 days at 37C 5% CO2
6. Dispense 24 microL/well of ATPLite 1step Luminescence assay system (PerkinElmer).
7. Incubate for 5 min at room temperature.
8. Read luminescence signal (Viewlux plate reader, PerkinElmer). Data was normalized with DMSO control wells containing LACV as 0%, and DMSO control wells without virus as 100%.
With `CC(=O)Nc1ccc(OCCOCCOc2ccc(NC(C)=O)cc2)cc1` the “activity change” value was 14.7%.
With `COc1ccc(C(=O)NCc2ccc(OCCN(C)C)cc2)cc1OC` the “activity change” value was -16.8%.
With `O=C(O)C(S)C(S)C(=O)O` (stereo not given) the “activity change” value was 15.2%.
With `Cc1cc(-n2nc3ccc(Cl)cc3n2)c(O)c(C(C)(C)C)c1` the “activity change” value was 27.4%.
With `O=C(NCCCN1CCOCC1)c1ccc(Cl)cc1` the “activity change” value was -2.3%.
For `O=C(O)c1ccccc1OP(=O)(O)O`, the “activity change” value was 6.13%.
For `O=C(O)Cn1c(C(=O)Nc2nc(-c3ccccc3Cl)cs2)cc2ccccc21`, the “activity change” value was 6.49%.
In the case of `O=C(O)c1ccccc1C(=O)Nc1ccc(S(=O)(=O)Nc2nccs2)cc1`, the “activity change” value is reported as -2.36%.
For `CC(CN(C)C)C(C)(O)Cc1ccc(Cl)cc1` (stereo not given), the “activity change” value was -3.88%.
For `CC[C@]12CCCN3CCc4c(n(c5ccccc45)[C@@](O)(C(=O)OC)C1)[C@@H]32`, the “activity change” value was 6.15%.
For `CCOC(=O)OC(C)OC(=O)[C@@H]1N2C(=O)[C@@H](NC(=O)[C@H](N)c3ccccc3)[C@H]2SC1(C)C` (stereo not given in full), the “activity change” value was 26.2%.
In the case of `Cc1cc(O)cc(C)c1Cl`, the “activity change” value is reported as 34.7%.
With `COc1ccc(-c2cc(=O)c3c(O)cc(O[C@@H]4O[C@H](CO[C@@H]5O[C@@H](C)[C@H](O)[C@@H](O)[C@H]5O)[C@@H](O)[C@H](O)[C@H]4O)cc3o2)cc1O` the “activity change” value was 43.3%.
For `Cc1cc(C)nc(NS(=O)(=O)c2ccc(N)cc2)n1`, the “activity change” value was 4.01%.
In the case of `CCN(CC)CCc1nc(-c2ccccc2)no1`, the “activity change” value is reported as 4.76%.
With `O=C(O)c1ccc[n+]([O-])c1` the “activity change” value was 23.7%.
For `CN1CCCN=C1COC(=O)C(O)(c1ccccc1)C1CCCCC1` (stereo not given), the “activity change” value was 31.4%.
In the case of `NCc1ccc(S(N)(=O)=O)cc1`, the “activity change” value is reported as -4.22%.
With `Nc1c2c(nc3c1CCC3)CCCC2` the “activity change” value was -19%.
With `CC1CC(OC(=O)c2ccccc2O)CC(C)(C)C1` (stereo not given) the “activity change” value was 4.21%.
In the case of `NNC(=O)CP(=O)(c1ccccc1)c1ccccc1`, the “activity change” value is reported as -3.51%.
In the case of `NS(=O)(=O)c1cc(-c2nn[nH]n2)c(NCc2cccs2)cc1Cl`, the “activity change” value is reported as -1.29%.
In the case of `CN1C(C)(C)CCCC1(C)C`, the “activity change” value is reported as 35.8%.
For `CNc1c2c(nn1C)CCCC2`, the “activity change” value was -4.86%.
In the case of `CC(=O)Oc1cccc(O)c1`, the “activity change” value is reported as -0.31%.
With `OC[C@@H](O)[C@@H](O)[C@H](O)[C@H](O)CO` the “activity change” value was -17.4%.
For `Cc1cccc(Nc2ccccc2C(=O)O)c1C`, the “activity change” value was -3.96%.
With `COc1cc(O)cc(O)c1` the “activity change” value was 2.27%.
In the case of `NS(=O)(=O)c1ccc(NC(=O)CCC(=O)O)cc1`, the “activity change” value is reported as 11%.
For `CN1CC(=O)NC1=N`, the “activity change” value was -4.73%.
With `CC(=O)Oc1cccc(C)c1` the “activity change” value was 4.04%.
For `CCCCCCCC(=O)OCC(O)CO` (stereo not given), the “activity change” value was 0.707%.
With `FC(F)(F)C(Cl)Br` (stereo not given) the “activity change” value was 8.85%.
For `Cc1ccc(C(C)C)c(O)c1`, the “activity change” value was -6.71%.
In the case of `CC1CCN(CCCC(=O)c2ccc(F)cc2)CC1`, the “activity change” value is reported as -4.84%.
In the case of `CN[C@@H]1[C@@H](O)[C@@H](O[C@@H]2[C@H](O)[C@H](O[C@H]3OC(CN)=CC[C@H]3N)[C@@H](N)C[C@H]2N)OCC1(C)O` (stereo not given in full), the “activity change” value is reported as 22.4%.
For `C[N+](C)(C)CC[N+]1(C)Cc2c(Cl)c(Cl)c(Cl)c(Cl)c2C1`, the “activity change” value was -4.87%.
In the case of `Nc1ccc(S(=O)(=O)c2ccc(N)cc2)cc1`, the “activity change” value is reported as -3.14%.
For `NC(=O)NS(=O)(=O)c1ccc(N)cc1`, the “activity change” value was 11.4%.
With `Cc1c(C)c2c(c(C)c1OC(=O)c1cccnc1)CC[C@@](C)(CCC[C@H](C)CCC[C@H](C)CCCC(C)C)O2` the “activity change” value was 7.74%.
